Results: PubChem BioAssay AID1376 (SRMLSC, 2008)
Out of some 220,000 compounds screened, about 530 (0.24%) were called active. The sample as a whole holds a higher share of actives than the screen did. Entries with a potency or affinity are not part of this list. Unmarked numbers belong to inactive results. Rule as the data show it: active = inhibition above about 13%; inconclusive = no clear call, values can overlap the other calls; inactive = below that.

These compounds were tested against Bifunctional protein GlmU (Mycobacterium tuberculosis (strain ATCC 25618 / H37Rv)) (UniProt P9WMN3) (assay: inhibition of mycobacterial GlmU enzyme – biochemical, glucosamine-1-phosphate acetyltransferase (AID 1376;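 also: 0% = complete reaction with vehicle and 100% = reaction without substrate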)). Details: M. tuberculosis GlmU acetyltransferase enzyme assay; hits give high values;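 tested at 30 µM in the primary screen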.
Bifunctional protein GlmU (Mycobacterium tuberculosis (strain ATCC 25618 / H37Rv)), sequence (P9WMN3 whole entry, looked up): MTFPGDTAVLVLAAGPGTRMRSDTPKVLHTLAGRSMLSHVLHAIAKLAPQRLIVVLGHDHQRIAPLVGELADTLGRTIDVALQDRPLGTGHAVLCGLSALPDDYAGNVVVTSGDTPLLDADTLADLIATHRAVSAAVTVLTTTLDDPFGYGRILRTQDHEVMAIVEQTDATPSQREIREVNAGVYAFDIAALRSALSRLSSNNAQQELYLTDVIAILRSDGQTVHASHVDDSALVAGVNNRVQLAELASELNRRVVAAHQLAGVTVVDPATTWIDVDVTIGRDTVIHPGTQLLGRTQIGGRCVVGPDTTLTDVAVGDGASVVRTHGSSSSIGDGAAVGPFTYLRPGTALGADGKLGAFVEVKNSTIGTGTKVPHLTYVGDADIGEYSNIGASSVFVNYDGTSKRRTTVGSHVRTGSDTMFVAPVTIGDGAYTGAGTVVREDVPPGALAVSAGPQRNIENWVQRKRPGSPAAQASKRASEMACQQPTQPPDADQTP
`CCOc1ccccc1-c1c2cc(O)c(=O)cc-2oc2cc(O)c(O)cc12` was tested, and the inhibition was -3.1%.
With `CC(NC(=O)c1ccco1)C(=O)OCc1cccc(Cl)c1` (configuration not stated) the inhibition was 2.75%.
In the case of `O=C(O)c1cc(O)c2c(c1)C(=O)c1cccc(O)c1C2=O`, the inhibition is reported as 0.69%.
With `O=C(Nc1ccncc1)C1CCCN(S(=O)(=O)c2cccc3cccnc23)C1` (configuration not stated) the inhibition was -3.59%.
With `CCOC(=O)C1=C(N)OC2=C(C(=O)CCC2)C12C(=O)N1c3c(ccc(C)c32)C(C)=CC1(C)C` (configuration not stated) the inhibition was 14.7% (active).
For `O=C(NCCC1CC1(Cl)Cl)Nc1ccccc1` (configuration not stated), the inhibition was 2.82%.
`COc1ccc(CC(=O)Nc2c3c(nn2-c2cccc(C)c2C)CS(=O)C3)cc1` (configuration not stated) was tested, and the inhibition was 0.63%.
In the case of `Nc1nc(CN2CCN(C(c3ccccc3)c3ccccc3)CC2)nc(Nc2ccccc2)n1`, the inhibition is reported as -2.82%.
`COC(C/C=C\[C@H](O)COCc1ccccc1)OC` showed an inhibition of 6.23%.
With `COc1ccc(/C=N/NC(=O)c2ccccc2O)cc1Cn1cc([N+](=O)[O-])cn1` the inhibition was -1.22%.
`O=C(Nc1cccc(C(F)(F)F)c1)N1CCN(C(=O)Nc2cccc(C(F)(F)F)c2)CC1` was tested, and the inhibition was -0.83%.
For `CCOc1ccccc1CN1CCC(CO)(CCOc2ccccc2)CC1`, the inhibition was -6.84%.
`Cc1ccc(C)c(/C(O)=C2\C(=O)C(=O)N(CCCn3ccnc3)C2c2ccncc2)c1` (configuration not stated) was tested, and the inhibition was -3.1%.
`COC(=O)c1cc(C#N)c(Oc2ccccc2)nc1C` showed an inhibition of 0.33%.
In the case of `CC1=C(C#N)C(=O)N(C2CCS(=O)(=O)C2)C(=O)/C1=C\c1ccco1` (configuration not stated), the inhibition is reported as 25.3% (active).
`CC(=O)c1ccc(N2CCN(C(=O)Nc3cccc(F)c3)CC2)cc1` gave an inhibition of -1.45%.
For `CCOc1cc(/C=N/N=C2/NC(=O)C(CC(=O)O)S2)ccc1OS(=O)(=O)c1ccc(C)cc1` (configuration not stated), the inhibition was 13.1% (active).
Compound `CCN(C(=O)CN1CCN(S(=O)(=O)c2ccccc2C(F)(F)F)CC1)c1c(N)n(Cc2ccccc2)c(=O)[nH]c1=O` has an inhibition of -6.69%.
`Cc1nn(Cc2c(Cl)cccc2Cl)c(C)c1NC(=O)CCCn1nc([N+](=O)[O-])c(Cl)c1C` showed an inhibition of 0.47%.
`Cc1cc(O)c2c(c1)C(=O)c1cc(O)cc(O)c1C2=O` showed an inhibition of -2.62%.
For `COc1ccc(CNC(=O)CCSCc2cccc(Cl)c2)cc1`, the inhibition was 3.22%.
In the case of `N#Cc1ccccc1NC1=CC(=O)CCC1`, the inhibition is reported as -6.37%.
With `CCOC(=O)c1[nH]c2cc(OC)c(OC)cc2c1NC(=O)c1ccc2c(c1)OCO2` the inhibition was 17.8% (active).
For `COc1ccc(C(=O)Nc2cc(C(F)(F)F)ccc2Cl)cc1OC`, the inhibition was 48.9% (active).
In the case of `O=C(O)c1cccc2c1NC(c1cccc([N+](=O)[O-])c1)C1CC(Sc3ccccc3[N+](=O)[O-])C(Cl)C21` (configuration not stated), the inhibition is reported as 7.9%.
In the case of `CCOC(=O)CSc1nnc(-c2ccc3ncccc3c2)n1C`, the inhibition is reported as 0.08%.
With `O=C1C(Cl)=C(Nc2ccccc2O)C(=O)N1c1ccccc1` the inhibition was 42.6% (active).
Compound `COC(=O)c1ccc(S(=O)(=O)N2CCN(C)CC2)n1C` has an inhibition of -8.72%.
With `COc1ccc(NC(=O)CCS(=O)(=O)c2ccc3c(c2)CCCN3C(C)=O)cc1` the inhibition was 0.16%.
With `CCCCNC(=O)CNC(=S)N(CCCN1CCOCC1)Cc1cccs1` the inhibition was 3.25%.
`CCOc1ccccc1N1CSC2=C(C#N)C(c3c(OC)ccc4ccccc34)CC(=O)N2C1` (configuration not stated) gave an inhibition of 3.43%.
`CCc1cc2c(SCC(=O)C(C#N)=C3N(C)c4ccccc4N3C)ncnc2s1` was tested, and the inhibition was 15% (active).
In the case of `O=C(O)/C=C/c1ccc([N+](=O)[O-])o1`, the inhibition is reported as -1.44%.
For `Cc1cc(/C=N/NC(=O)c2cccc([N+](=O)[O-])c2)c(C)n1-c1ccccc1`, the inhibition was -3.02%.
`O=C1NC(=O)N(c2ccc3c(c2)OCO3)C(=O)/C1=C\c1ccc(-c2ccccc2C(=O)O)o1` showed an inhibition of 9.19%.
`CCOC(=O)c1cnc(SCC(=O)c2ccc3c(c2)OCCO3)nc1N` showed an inhibition of -5.31%.
For `S=c1nc(C2CCCCC2)[nH][nH]1`, the inhibition was 14% (active).
In the case of `O=C1CC(N2CCN(Cc3ccc(Cl)cc3)CC2)C(=O)N1CCc1ccccc1` (configuration not stated), the inhibition is reported as -4.79%.
In the case of `Cc1cc(C)cc(NC(=O)C2CCCC2)c1`, the inhibition is reported as 9.85%.
For `Cc1csc(SC(C)C(=O)Nc2ccc(S(=O)(=O)N3CCCC3)cc2)n1` (configuration not stated), the inhibition was -1.61%.
`COc1ccccc1C(=O)NCc1n[nH]c(=S)n1Cc1ccccc1` showed an inhibition of 0.36%.
Compound `COC(=O)c1ccc(S(=O)(=O)NCc2ccccn2)n1C` has an inhibition of -0.35%.
`CC(C)(C)NCC(O)COc1ccc(Br)cc1` (configuration not stated) was tested, and the inhibition was -5.25%.
With `Cc1cc2nc(=O)c(/C=C3\C=Nc4ccccc43)c(N)n2o1` the inhibition was -5.38%.
Work on `CCOc1ccc(N=Nc2c(=O)[nH]n3c(=O)c4c([nH]c23)CCCC4)cc1` yielded an inhibition of 4.96%.
In the case of `O=C1c2cccc(Sc3ccccc3)c2C(=O)c2c(Sc3ccccc3)cccc21`, the inhibition is reported as 14.2% (active).
Work on `C=CCn1c(O)c(C=Nc2c(C)n(C)n(-c3ccccc3)c2=O)c(=O)[nH]c1=O` yielded an inhibition of -2.53%.
`CCCCOC(=O)C1CN(c2ccccc2)N=C1C(C)=O` (configuration not stated) gave an inhibition of 3.69%.
For `COc1ccc(-c2nc3scc(-c4ccccc4)n3n2)cc1`, the inhibition was 5.16%.
`O=C(CCC(=O)c1ccc(Oc2ccccc2)cc1)Nc1cccc(Cl)c1` gave an inhibition of 3.77%.
For `Cn1nc(C(F)(F)F)c2cc(C(=O)O)sc21`, the inhibition was 0.57%.
In the case of `CCN(CC)c1ccc(C=C2C(=O)OC3(CCCC3)OC2=O)cc1`, the inhibition is reported as -0.14%.
`COc1ccc(NC2=C(Cl)C(=O)N(c3ccccc3)C2=O)c(OC)c1` gave an inhibition of 4.46%.
`CNc1c([N+](=O)[O-])cnn1-c1ccc(C)cc1` was tested, and the inhibition was 5.02%.
`O=C(/C=C/c1ccco1)Nc1cccc(C(=O)Nc2ccccc2C(=O)O)c1` was tested, and the inhibition was 14.7% (active).
In the case of `O=C(Cc1ccccc1[N+](=O)[O-])NCc1ccc2c(c1)OCO2`, the inhibition is reported as 14% (active).
`C=CCOc1ccc(/C(O)=C2/C(=O)C(=O)N(CCCn3ccnc3)C2c2ccco2)cc1` (configuration not stated) gave an inhibition of 5.54%.
`Cc1ccc(N/C=C/C(=O)c2cccs2)cc1C` showed an inhibition of -3.05%.
`Cc1sc2nc(SCc3ccccc3)n(Cc3ccco3)c(=O)c2c1C` was tested, and the inhibition was -1.04%.
In the case of `O=C(Cc1cc(=O)[nH][nH]1)N/N=C/C=C/c1ccccc1`, the inhibition is reported as 3.75%.
For `CCn1c(Cl)c(C=O)s/c1=N\S(=O)(=O)c1ccccc1`, the inhibition was 5.14%.
`Cc1ccc(C)c(NC(=S)NNC(=O)c2csc3c2CCCC3)c1` was tested, and the inhibition was -4.85%.
Work on `CCn1c(-c2ccc(N)cc2)nc2ccccc21` yielded an inhibition of 4.62%.
`CC(=O)NNC(=O)c1cc2c3ccccc3n(C)c2s1` gave an inhibition of 2.59%.
Compound `O=C(NCCCN1CCOCC1)c1sc2cc(F)ccc2c1Cl` has an inhibition of -2.73%.
`Cc1ccc(S(=O)(=O)Nn2c(O)c(C=C3N=c4ccccc4=N3)sc2=S)cc1` was tested, and the inhibition was 0.22%.
`O=S1(=O)CCN(Cc2cccc(Cl)c2)CC1` showed an inhibition of -7.45%.
With `O=C(CSc1nnc(-c2ccco2)c(-c2ccco2)n1)Nc1ccccc1` the inhibition was 13.4% (active).
With `CN1C(=O)NC(=O)/C(=C/c2ccc([N+](=O)[O-])s2)C1=O` the inhibition was -1.9%.
`CCS(=O)(=O)c1ccc(O)c(NC(=O)/C=C/c2ccc(Cl)cc2)c1` was tested, and the inhibition was 0.22%.
With `CCOc1ccc(NC2CCN(C(C)=O)CC2)cc1` the inhibition was 4.14%.
Compound `CC(=O)Nc1ccc2ccccc2c1` has an inhibition of 1.2%.
`Cc1ccc(SCc2cc(=O)[nH]c(N3CCN(C)CC3)n2)cc1` gave an inhibition of 2.83%.
With `Cn1c(SCC(N)=O)nnc1C1CCN(C(=O)NCc2ccccc2)CC1` the inhibition was 2.81%.
For `O=C(c1cccs1)N1CCN(c2ncccn2)CC1`, the inhibition was -2.05%.
`CCSc1nc2c(c(=O)[nH]c(=O)n2C)n1CC(O)COc1ccccc1` (configuration not stated) showed an inhibition of -3.27%.
For `Clc1cccc(/C=N/Nc2ncnc3ccccc23)c1`, the inhibition was 14.7% (active).
Work on `COc1ccc(/C=N/Nc2nc3ccccc3s2)cc1O` yielded an inhibition of -3.48%.
For `Nc1ccc(Cc2ccc(N)c(C(=O)O)c2)cc1C(=O)O`, the inhibition was 7.1%.
In the case of `CC(=O)c1ccc2c(c1)C1C(Cl)C(Sc3ccccc3[N+](=O)[O-])CC1C(C(=O)O)N2` (configuration not stated), the inhibition is reported as 13.1% (active).
With `O=C(/C=C/NNC(=O)c1ccc(Br)cc1)c1ccccc1` the inhibition was -0.31%.
`CCOc1ccc(OCC(=O)c2c(O)c3ccccc3oc2=O)cc1` was tested, and the inhibition was 14.2% (active).
`CN(c1ccccc1)S(=O)(=O)c1ccc(NC(=S)NC(=O)c2ccccc2)cc1` showed an inhibition of 0.7%.
For `O=C(CCCOc1ccc(Cl)cc1Cl)NCc1ccncc1`, the inhibition was 2.06%.
Compound `Cc1cccc(NC(=O)CCc2ccc(S(=O)(=O)NC3CCCCC3)cc2)c1` has an inhibition of 4.56%.
`Cc1cccc(N=Nc2cnc(N)s2)c1` was tested, and the inhibition was 4.97%.
`O=c1cc(-c2ccccc2Cl)oc2cccc(O)c12` gave an inhibition of 3.22%.
In the case of `CCC(C)(NC(=O)CNC(C)=O)C(=O)NC1CCCCC1` (configuration not stated), the inhibition is reported as 17.3% (active).
`COc1ccc([N+](=O)[O-])c(S(=O)(=O)c2ccccc2)n1` was tested, and the inhibition was 11.9%.
With `O=C(Cc1ccc([N+](=O)[O-])cc1)NCc1ccc2c(c1)OCO2` the inhibition was -3.22%.
For `COc1ccc(C2C(C(C)=O)=C(O)C(=O)N2c2cccnc2)cc1OC` (configuration not stated), the inhibition was 1.89%.
With `Cc1ccc(/C=C2/NC(=O)N(Cc3ccccc3)C2=O)o1` the inhibition was -1.11%.
`CCOc1ccc(NC(=S)N2CCc3cc(OC)c(OC)cc3C2COc2ccc3c(C)cc(=O)oc3c2)cc1` (configuration not stated) showed an inhibition of 1.27%.
Compound `CC(=O)Nc1ccc(/C(C)=N/NC(=O)c2ccncc2)cc1` has an inhibition of 1.93%.
In the case of `Cc1cc(C)c(S(=O)(=O)Nn2cnnc2)c(C)c1`, the inhibition is reported as -3.71%.
`O=C(CN(Cc1cccs1)C(=O)CNS(=O)(=O)c1ccc(F)cc1)NCC1CCCO1` (configuration not stated) gave an inhibition of 3.23%.
With `CCOc1ccc(-n2c(C)nnc2SCC(=O)N(CC)CC)cc1` the inhibition was -6.69%.
Work on `CCOc1ccc(NC(=O)C2=C(C)C(=O)OC23CCC(C)CC3)cc1` (configuration not stated) yielded an inhibition of 3.82%.
`CCOc1cccc(NC(=O)/C(C#N)=C\c2cccnc2)c1` was tested, and the inhibition was -1.75%.
Compound `COc1c(C)cc(S(=O)(=O)NC2CC(C)(C)NC(C)(C)C2)c(C)c1C` has an inhibition of -0.79%.
`O=C(Nc1ccc(N2CCOCC2)cc1)Nc1ccc2nc(-c3ccco3)c(-c3ccco3)nc2c1` gave an inhibition of -3.2%.
`O=C1NN(c2ccccc2)C(=O)/C1=C/c1ccc(Sc2ccc(Cl)cc2)o1` gave an inhibition of 4.82%.
`COc1cc(C(Nc2ccc(S(=O)(=O)N3CCC(C)CC3)cc2)C(=O)NCC2CCCO2)cc(OC)c1OC` (configuration not stated) gave an inhibition of 0.15%.
With `O=c1/c(=C/c2ccccc2)sc2nnc(-c3cccs3)n12` the inhibition was 0.67%.
`C/C(=N\N1CCN(C)CC1)c1ccc(Cl)c(Cl)c1` gave an inhibition of -1.93%.
With `COCCCNC(=O)/C(C#N)=C/c1ccc(OCC(=O)O)c(OC)c1` the inhibition was 13.8% (active).
For `O=C(CNc1cccc(C(F)(F)F)c1)N/N=C/c1ccccc1C(=O)O`, the inhibition was 13.4% (active).
